Laboratory results published in PubChem BioAssay (Tox21).
Results filed as inconclusive are left out. Entries that show only a call come without a potency. Activity calls are given as the source filed them. Unless noted, calls come from the whole dose curve; as a rule, active = well fitted curve in the direction sought with a large enough effect in the repeat runs; inconclusive = weak or mixed curves; inactive = no such curve, though single readings can be large; an effect the other way counts as inactive or inconclusive.

Key:
[1] = qHTS assay to identify small molecule antagonists of the thyroid receptor (TR) signaling pathway (AID 743065); note: nearly all actives have a fitted effect of over 55% in size; note: potency is the fitted concentration of half-maximal effect
Outline: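 Antagonism measured as loss of luciferase signal in GH3 cells stably carrying a TRE-luciferase reporter, co-treated with compound and T3 (1 nM final) for 23.5 h at 37 C. Viability was read in the same well by CellTiter-Fluor.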

[2] = tested on: thyroid hormone receptor (rat, GH3 cells); experiment: qHTS assay to identify small molecule agonists of the thyroid receptor (TR) signaling pathway (AID 743066; calls by dose curve)
[3] = qHTS assay to identify small molecule antagonists of the estrogen receptor alpha (ER-alpha) signaling pathway - cell viability counter screen (AID 743074; calls by dose curve;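 note: HEK293 cells carrying ER-alpha-UAS-bla reporter stimulated with 17beta-estradiol; nearly all actives have a fitted effect of over 45% in size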)
[4] = qHTS assay to identify small molecule antagonists of the estrogen receptor alpha (ER-alpha) signaling pathway using the BG1 cell line - cell viability counter screen (AID 743081);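 note: compound given together with 17beta-estradiol as the ER stimulus; nearly all actives have a fitted effect of over 45% in size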
[5] = target: Aromatase (Homo sapiens) (UniProt P11511); experiment: qHTS assay to identify aromatase inhibitors (AID 743083); note: nearly all actives have a fitted effect of over 55% in size
[6] = qHTS assay to identify aromatase inhibitors - cell viability counter screen (AID 743084);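 note: cells stimulated with testosterone during compound exposure; nearly all actives have a fitted effect of over 55% in size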
[7] = target: Estrogen receptor (Homo sapiens) (UniProt P03372); experiment: qHTS assay to identify small molecule agonists of the estrogen receptor alpha (ER-alpha) signaling pathway (AID 743075; calls by dose curve;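 note: HEK293 GripTite cells with ER-alpha and UAS-driven beta-lactamase reporter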)
[8] = target: Estrogen receptor (Homo sapiens) (UniProt P03372); experiment: qHTS assay to identify small molecule agonists of the estrogen receptor alpha (ER-alpha) signaling pathway using the BG1 cell line (AID 743079); details: BG1Luc4E2 cells, ERE-luciferase agonist, 22 h; note: nearly all actives have a fitted effect of over 20% in size
[9] = qHTS assay to identify small molecule antagonists of the estrogen receptor alpha (ER-alpha) signaling pathway using the BG1 cell line (AID 743080; calls by dose curve;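 note: BG1 cells stimulated with 17beta-estradiol alongside compound; nearly all actives have a fitted effect of over 25% in size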)
Outline: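 Readout is ONE-Glo luminescence, taken 30 min at room temperature after reagent addition, preceded by a CellTiter-Fluor viability read; BG1-Luc-4E2 cells had received compound and 17beta-estradiol for 21.5 h at 37 C.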

[10] = target: Estrogen receptor (Homo sapiens) (UniProt P03372); experiment: qHTS assay to identify small molecule antagonists of the estrogen receptor alpha (ER-alpha) signaling pathway (AID 743069; active = well fitted curve in the direction sought with a large enough effect in the signal ratio in the repeat runs, not every such curve was filed as active; the % refers to the signal ratio)
Outline: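 Antagonist mode: compounds in DMSO were co-added with 17beta-estradiol to ER-alpha-bla HEK293 cells (2% charcoal-stripped serum) and left 18 h at 37C. Reporter inhibition was measured as FRET fluorescence after 2 h LiveBLAzer substrate at room temperature.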

Estrogen receptor (Homo sapiens), sequence (P03372 whole entry, looked up): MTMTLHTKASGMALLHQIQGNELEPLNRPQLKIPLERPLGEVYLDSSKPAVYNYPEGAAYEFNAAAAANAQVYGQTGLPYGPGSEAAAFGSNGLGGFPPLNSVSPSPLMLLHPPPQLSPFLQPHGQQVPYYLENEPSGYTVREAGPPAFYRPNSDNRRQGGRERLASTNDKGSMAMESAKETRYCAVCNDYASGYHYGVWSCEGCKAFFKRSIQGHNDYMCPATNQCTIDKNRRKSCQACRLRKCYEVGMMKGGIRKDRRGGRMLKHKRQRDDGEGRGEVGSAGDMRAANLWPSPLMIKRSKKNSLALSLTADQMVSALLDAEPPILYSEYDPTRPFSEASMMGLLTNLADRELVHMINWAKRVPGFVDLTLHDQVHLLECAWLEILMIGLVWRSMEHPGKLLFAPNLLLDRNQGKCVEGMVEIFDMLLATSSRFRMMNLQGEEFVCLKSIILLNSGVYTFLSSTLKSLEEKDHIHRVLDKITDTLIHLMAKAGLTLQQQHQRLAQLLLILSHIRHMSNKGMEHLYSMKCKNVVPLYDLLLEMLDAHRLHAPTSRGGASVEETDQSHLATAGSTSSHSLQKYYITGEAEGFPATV
Aromatase (Homo sapiens), sequence (P11511 whole entry, looked up): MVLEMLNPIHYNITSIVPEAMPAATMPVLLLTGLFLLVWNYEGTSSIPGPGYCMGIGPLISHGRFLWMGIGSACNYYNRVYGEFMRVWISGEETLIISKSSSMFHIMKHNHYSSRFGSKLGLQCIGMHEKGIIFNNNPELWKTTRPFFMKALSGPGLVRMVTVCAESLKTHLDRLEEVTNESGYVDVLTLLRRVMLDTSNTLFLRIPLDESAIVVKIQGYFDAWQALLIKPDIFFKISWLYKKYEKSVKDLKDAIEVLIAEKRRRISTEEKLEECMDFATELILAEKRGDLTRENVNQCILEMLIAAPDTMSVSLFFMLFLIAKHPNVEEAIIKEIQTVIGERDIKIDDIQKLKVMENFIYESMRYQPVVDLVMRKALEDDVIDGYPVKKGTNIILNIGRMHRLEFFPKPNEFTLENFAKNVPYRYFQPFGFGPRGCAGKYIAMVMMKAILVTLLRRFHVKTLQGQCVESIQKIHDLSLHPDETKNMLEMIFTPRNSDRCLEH

Compound	Potency [1]	Potency [2]	Potency [3]	Potency [4]	Potency [5]	Potency [6]	Potency [7]	activation ([8]; at 70.3 µM (top of the series))	Potency [9]	activation ([8]; at 95 µM (top of the series))	Potency [10]
ClCCCCCCCl	inactive	inactive	inactive	inactive	inactive	inactive	–	–	–	–	–
C=CC(=O)OCCN(C)C	inactive	inactive	inactive	inactive	inactive	inactive	–	–	–	–	–
CCOC(=O)N(C)N=O	inactive	inactive	inactive	inactive	inactive	inactive	–	–	–	–	–
CCCCCCC1CCOC1=O (stereo not given)	inactive	inactive	inactive	inactive	inactive	inactive	–	–	–	–	–
CCC(=O)OC1(c2ccccc2)CCN(C)CC1	inactive	inactive	inactive	inactive	inactive	inactive	–	–	–	–	–
[P]#[In]	inactive	inactive	inactive	inactive	inactive	inactive	–	–	–	–	–
CC(=O)OCC1=C(C(=O)O)N2C(=O)[C@@H](N)[C@H]2SC1	inactive	inactive	inactive	inactive	inactive	inactive	–	–	–	–	–
CON(C)C(=O)Nc1ccc(Br)cc1	inactive	inactive	inactive	inactive	inactive	inactive	–	–	–	–	–
CC(Cl)(Cl)Cl	inactive	inactive	inactive	inactive	inactive	inactive	–	–	–	–	–
CC(C)(C)NC[C@H](O)c1ccc(O)cc1Cl	inactive	inactive	inactive	inactive	inactive	inactive	–	–	–	–	–
CCCOC(=O)Cc1ccc(OCC(=O)N(CC)CC)c(OC)c1	inactive	inactive	inactive	–	inactive	inactive	–	–	–	–	–
CNC(=O)Oc1cc(C)c(N(C)C)c(C)c1	inactive	inactive	inactive	inactive	inactive	inactive	–	–	–	–	–
Oc1ccc2c3c1O[C@H]1[C@@H](O)C=C[C@H]4[C@@H](C2)NCC[C@@]341	inactive	inactive	inactive	–	inactive	inactive	–	–	–	–	–
CC1=C2[C@H]3OC(=O)[C@@H](C)[C@@H]3CC[C@@]2(C)C=CC1=O	inactive	inactive	inactive	inactive	inactive	inactive	–	–	–	–	–
CCC1(c2cccc(O)c2)CCCCN(C)C1 (stereo not given)	inactive	inactive	inactive	–	inactive	inactive	–	–	–	–	–
C[C@@H](N)[C@@H](O)c1ccccc1	inactive	inactive	inactive	inactive	inactive	inactive	–	–	–	–	–
CCCC(C)(COC(N)=O)COC(N)=O	inactive	inactive	inactive	inactive	inactive	inactive	–	–	–	–	–
ClCCCCl	inactive	inactive	inactive	inactive	inactive	inactive	–	–	–	–	–
CC(C)c1ccc(O)cc1	inactive	inactive	inactive	inactive	inactive	inactive	–	–	–	–	–
O=C(O)CBr	inactive	inactive	inactive	inactive	inactive	inactive	–	–	–	–	–
Cc1ccc2cc(C)ccc2c1	inactive	inactive	inactive	inactive	inactive	inactive	–	–	–	–	–
COc1ccc2c(C(=O)c3ccc(Cl)cc3)c(C)n(CC(=O)O)c2c1	inactive	inactive	inactive	inactive	inactive	inactive	–	–	–	–	–

Compound	Potency [1]	Potency [2]	Potency [3]	Potency [4]	Potency [5]	Potency [6]	Potency [7]	activation ([8]; at 70.3 µM (top of the series))	Potency [9]	activation ([8]; at 95 µM (top of the series))	Potency [10]
CC(=NC#N)N(C)Cc1ccc(Cl)nc1	inactive	inactive	inactive	inactive	inactive	inactive	–	–	–	–	–
COC(=O)[C@@H](N)CCCN/C(N)=N/[N+](=O)[O-]	inactive	inactive	inactive	inactive	inactive	inactive	–	–	–	–	–
CCOC(=O)NC(C)(C)Cc1ccc(Cl)cc1	inactive	inactive	–	inactive	inactive	inactive	inactive	6.17% (inactive)	inactive	–	–
CC(C)N(Cc1ccccc1)C(=O)C(C)(C)C	inactive	inactive	inactive	inactive	inactive	inactive	–	–	–	–	–
CCc1cc(OC)c(C[C@H](C)N)cc1OC	31.9 µM (active)	inactive	inactive	–	inactive	inactive	–	–	–	–	–
CCOP(=S)(OCC)SCCl	inactive	inactive	–	inactive	–	–	inactive	9.52% (inactive)	inactive	–	–
CCC(=O)c1ccc(Cl)cc1	inactive	inactive	inactive	inactive	inactive	inactive	–	–	–	–	–
O=S1(=O)OCCO1	inactive	inactive	inactive	inactive	inactive	inactive	–	–	–	–	–
C=CCN1CC[C@]23CCCC[C@H]2[C@H]1Cc1ccc(O)cc13	29.8 µM (active)	inactive	inactive	inactive	inactive	inactive	–	–	–	–	–
O=C(O)C(Cl)Br (stereo not given)	inactive	inactive	inactive	inactive	inactive	inactive	–	–	–	–	–
O=c1[nH]c2ccccc2o1	inactive	inactive	inactive	inactive	inactive	inactive	–	–	–	–	–
CCC1(c2ccccc2)C(=O)N(COC)C(=O)N(COC)C1=O	inactive	inactive	inactive	inactive	inactive	inactive	–	–	–	–	–
CC(C)[C@]12CC(=O)[C@H](C)[C@H]1C2	inactive	inactive	inactive	inactive	inactive	inactive	–	–	–	–	–
BrCCc1ccccc1	inactive	inactive	inactive	inactive	inactive	inactive	–	–	–	–	–
CCOC(=O)C(SP(=S)(OC)OC)c1ccccc1 (stereo not given)	inactive	inactive	inactive	inactive	inactive	inactive	–	–	–	–	–
CCCCS(=O)(=O)Cl	inactive	inactive	inactive	inactive	inactive	inactive	–	–	–	–	–
COc1cc(CC(C)N)cc(OC)c1OC (stereo not given)	inactive	inactive	–	–	inactive	inactive	inactive	–	inactive	-7.73% (inactive)	–
CC[C@@H](CO)NC(=O)[C@@H]1C=C2c3cccc4c3c(cn4C)C[C@H]2N(C)C1	–	inactive	inactive	inactive	inactive	–	inactive	13.7% (inactive)	inactive	–	–
CC(C)C(C)(N)C#N (stereo not given)	inactive	inactive	–	inactive	inactive	inactive	–	–	–	–	–
CCCCCCCCBr	–	–	inactive	inactive	inactive	inactive	–	–	–	–	–
CON(C)C(=O)Nc1ccc(Br)c(Cl)c1	–	inactive	inactive	inactive	inactive	inactive	–	–	–	–	–
C#CCOC(=O)/C=C(C)/C=C/CC(C)CCCC(C)C (stereo not given)	–	–	inactive	inactive	inactive	inactive	inactive	–	inactive	–	–

Compound	Potency [1]	Potency [2]	Potency [3]	Potency [4]	Potency [5]	Potency [6]	Potency [7]	activation ([8]; at 70.3 µM (top of the series))	Potency [9]	activation ([8]; at 95 µM (top of the series))	Potency [10]
COC1=CC(=O)O[C@@H](/C=C/c2ccccc2)C1	inactive	inactive	–	inactive	inactive	inactive	–	–	–	–	–
CCOC(=O)c1ncn2c1CN(C)C(=O)c1c(I)cccc1-2	–	inactive	inactive	inactive	inactive	inactive	inactive	-3.09% (inactive)	inactive	–	–
CN1COCN(Cc2cnc(Cl)s2)/C1=N\[N+](=O)[O-]	inactive	inactive	–	inactive	inactive	inactive	–	–	–	–	–
CCOc1cc(OP(=S)(OC)OC)nc(CC)n1	–	–	inactive	inactive	inactive	inactive	inactive	-2.44% (inactive)	inactive	–	inactive
COc1ccccc1OC	inactive	inactive	–	inactive	inactive	inactive	inactive	21.9% (inactive)	inactive	–	–
C=CCc1cc(OC)c2c(c1)OCO2	inactive	inactive	–	inactive	inactive	inactive	–	–	–	–	–
O=C(O)C(F)(F)C(F)(F)C(F)(F)C(F)(F)C(F)(F)C(F)(F)F	inactive	inactive	–	inactive	inactive	inactive	–	–	–	–	–
C[N+]1(C)CCCCC1	inactive	–	inactive	inactive	inactive	inactive	–	–	–	–	–
CCN[C@@H](C)Cc1cccc(C(F)(F)F)c1	–	inactive	inactive	inactive	inactive	inactive	inactive	-18% (inactive)	inactive	–	inactive
CC[C@H](O)C(C[C@H](C)N(C)C)(c1ccccc1)c1ccccc1	–	–	inactive	inactive	inactive	inactive	inactive	–	inactive	-12.1% (inactive)	inactive
CCN[C@H](C)Cc1cccc(C(F)(F)F)c1	–	inactive	inactive	inactive	inactive	inactive	inactive	-8.58% (inactive)	inactive	–	inactive
CC(C)(N)Cc1ccc(Cl)cc1	–	inactive	inactive	inactive	inactive	inactive	inactive	0.193% (inactive)	inactive	–	inactive
CC1N=C(N)OC1c1ccccc1 (stereo not given)	inactive	inactive	–	–	inactive	inactive	inactive	10.7% (inactive)	inactive	–	–
CN1C(=O)COc2c(C(=O)NC3CN4CCC3CC4)cc(Cl)cc21 (stereo not given)	–	inactive	inactive	–	inactive	inactive	inactive	18.3% (inactive)	inactive	–	inactive
C=C1CC[C@@]2(O)[C@H]3Cc4ccc(O)c5c4[C@@]2(CCN3CC2CC2)[C@H]1O5	–	–	inactive	inactive	inactive	inactive	–	–	–	–	–
c1ccc2c(c1)CCNC2	–	–	inactive	inactive	inactive	inactive	–	–	–	–	–
O=C1CCCCC1Cl (stereo not given)	inactive	inactive	–	inactive	inactive	inactive	–	–	–	–	–
C#CC(C)(C)O	inactive	inactive	–	inactive	inactive	inactive	–	–	–	–	–
CCCCCCCCSC(=O)Oc1cc(Cl)nnc1-c1ccccc1	–	inactive	inactive	inactive	inactive	inactive	inactive	3.18% (inactive)	inactive	–	–
CCCOc1nn(C(=O)NS(=O)(=O)c2ccccc2C(=O)OC)c(=O)n1C	inactive	inactive	–	inactive	inactive	inactive	–	–	–	–	–
